Key:
Experiment in all cases: DAPPL (digital affinity profiling via proximity ligation, sequencing); 10 mM Tris-HCl pH 7.5, 50 mM NaCl, 1 mM DTT, 4% glycerol, room temperature, 30 min; GST-TFs on glutathione beads, 16-mer random dsDNA library, 0.1% formaldehyde crosslink after washing; high values mean tight binding
FLI1 = target: T1, FLI1 (Homo sapiens, UniProt Q01543 1-452); settings: protein: recombinant; tags: N-terminal GST; dsDNA, one strand shown
T1 sequence: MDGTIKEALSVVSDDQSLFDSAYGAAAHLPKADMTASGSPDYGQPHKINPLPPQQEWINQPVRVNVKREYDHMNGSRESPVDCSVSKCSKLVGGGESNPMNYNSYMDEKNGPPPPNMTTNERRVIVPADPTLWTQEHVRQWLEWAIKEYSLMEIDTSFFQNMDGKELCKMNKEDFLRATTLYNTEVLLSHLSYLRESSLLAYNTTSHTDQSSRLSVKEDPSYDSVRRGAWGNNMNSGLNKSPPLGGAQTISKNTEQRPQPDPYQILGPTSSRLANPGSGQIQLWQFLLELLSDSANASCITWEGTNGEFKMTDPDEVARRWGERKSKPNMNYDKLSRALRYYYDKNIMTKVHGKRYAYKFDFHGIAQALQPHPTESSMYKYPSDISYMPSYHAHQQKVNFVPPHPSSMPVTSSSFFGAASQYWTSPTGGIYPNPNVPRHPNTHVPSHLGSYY
How it was run: (§1)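 A tag-only sample was pooled with DNA-barcoded human transcription factors that had been expressed in yeast as GST fusions and captured on glutathione beads. The pools were incubated for 30 min at room temperature with 200 nmole of a random double-stranded 16-mer DNA library in Tris/NaCl/DTT/glycerol buffer, then washed, crosslinked with 0.1% formaldehyde, proximity-ligated (BsaI/T4 ligase, 1 h, 37 °C), PCR-amplified and sequenced on an Illumina NextSeq500. Binding signal is each hexamer's read frequency for a factor divided by its frequency for the tag-only sample.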

ELK1 = target: T2, ELK1 (Homo sapiens, UniProt P19419 1-428); settings: protein: recombinant; tags: N-terminal GST; dsDNA, one strand shown
T2 sequence: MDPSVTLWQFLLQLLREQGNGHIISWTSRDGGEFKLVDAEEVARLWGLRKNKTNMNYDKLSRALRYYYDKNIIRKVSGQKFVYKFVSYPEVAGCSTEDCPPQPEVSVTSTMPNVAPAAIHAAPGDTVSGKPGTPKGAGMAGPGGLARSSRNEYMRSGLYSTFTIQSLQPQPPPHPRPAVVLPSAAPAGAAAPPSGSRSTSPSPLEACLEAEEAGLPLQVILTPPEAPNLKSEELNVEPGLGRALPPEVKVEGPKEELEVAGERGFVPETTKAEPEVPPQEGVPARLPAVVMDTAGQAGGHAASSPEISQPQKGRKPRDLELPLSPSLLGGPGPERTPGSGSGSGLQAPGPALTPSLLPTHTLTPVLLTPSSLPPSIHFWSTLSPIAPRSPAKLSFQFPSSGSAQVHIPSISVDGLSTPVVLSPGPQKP
How it was run: as §1

GABPA = target: T3, GABPA (Homo sapiens, UniProt Q06546 1-454); settings: protein: recombinant; tags: N-terminal GST; dsDNA, one strand shown
T3 sequence: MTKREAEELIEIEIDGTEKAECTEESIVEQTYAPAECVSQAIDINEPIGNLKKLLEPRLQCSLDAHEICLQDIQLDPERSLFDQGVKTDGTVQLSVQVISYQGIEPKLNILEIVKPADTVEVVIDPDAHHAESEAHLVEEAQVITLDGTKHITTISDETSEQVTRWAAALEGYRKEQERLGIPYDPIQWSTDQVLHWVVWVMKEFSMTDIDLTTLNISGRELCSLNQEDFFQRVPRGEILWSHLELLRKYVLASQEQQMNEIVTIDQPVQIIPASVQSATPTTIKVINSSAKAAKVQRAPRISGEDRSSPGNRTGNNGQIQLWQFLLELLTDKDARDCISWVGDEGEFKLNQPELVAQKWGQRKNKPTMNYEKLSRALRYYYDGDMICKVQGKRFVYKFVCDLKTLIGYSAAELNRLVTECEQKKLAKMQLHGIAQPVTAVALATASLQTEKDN
How it was run: as §1

ELF1 = ELF1 (Homo sapiens, UniProt P32519 1-619); settings: protein: recombinant; tags: N-terminal GST; dsDNA, one strand shown
Chain of ELF1 (P32519 whole entry): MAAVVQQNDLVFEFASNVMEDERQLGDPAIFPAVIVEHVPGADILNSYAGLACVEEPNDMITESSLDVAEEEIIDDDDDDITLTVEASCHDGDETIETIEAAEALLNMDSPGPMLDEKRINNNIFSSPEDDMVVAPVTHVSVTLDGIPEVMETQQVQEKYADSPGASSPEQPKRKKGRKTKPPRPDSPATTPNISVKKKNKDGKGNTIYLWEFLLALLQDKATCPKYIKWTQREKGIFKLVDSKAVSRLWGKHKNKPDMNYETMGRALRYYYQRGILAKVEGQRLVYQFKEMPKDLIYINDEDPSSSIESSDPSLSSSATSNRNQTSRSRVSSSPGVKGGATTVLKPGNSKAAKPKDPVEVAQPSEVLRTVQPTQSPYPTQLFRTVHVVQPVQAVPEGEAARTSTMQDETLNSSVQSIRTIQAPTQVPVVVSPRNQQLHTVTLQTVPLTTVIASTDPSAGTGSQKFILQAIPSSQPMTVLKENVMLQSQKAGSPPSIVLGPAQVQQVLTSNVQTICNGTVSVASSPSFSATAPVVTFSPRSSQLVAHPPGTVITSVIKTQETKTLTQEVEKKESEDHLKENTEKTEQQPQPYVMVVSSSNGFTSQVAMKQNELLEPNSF
How it was run: as §1

SPI1 = SPI1 (Homo sapiens, UniProt P17947 1-270); settings: protein: recombinant; tags: N-terminal GST; dsDNA, one strand shown
How it was run: as §1

SPIB = SPIB (Homo sapiens, UniProt Q01892 1-262); settings: protein: recombinant; tags: N-terminal GST; dsDNA, one strand shown
Chain of SPIB (Q01892 whole entry): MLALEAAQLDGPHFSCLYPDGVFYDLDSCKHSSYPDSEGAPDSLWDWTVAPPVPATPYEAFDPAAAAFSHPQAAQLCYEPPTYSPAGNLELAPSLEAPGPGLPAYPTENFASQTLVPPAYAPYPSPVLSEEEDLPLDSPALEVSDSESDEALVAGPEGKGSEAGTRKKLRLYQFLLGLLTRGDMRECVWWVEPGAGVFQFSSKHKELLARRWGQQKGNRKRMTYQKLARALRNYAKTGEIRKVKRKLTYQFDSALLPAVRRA
How it was run: as §1

ELK3 = target: T4, ELK3 (Homo sapiens, UniProt P41970 1-407); settings: protein: recombinant; tags: N-terminal GST; dsDNA, one strand shown
T4 sequence: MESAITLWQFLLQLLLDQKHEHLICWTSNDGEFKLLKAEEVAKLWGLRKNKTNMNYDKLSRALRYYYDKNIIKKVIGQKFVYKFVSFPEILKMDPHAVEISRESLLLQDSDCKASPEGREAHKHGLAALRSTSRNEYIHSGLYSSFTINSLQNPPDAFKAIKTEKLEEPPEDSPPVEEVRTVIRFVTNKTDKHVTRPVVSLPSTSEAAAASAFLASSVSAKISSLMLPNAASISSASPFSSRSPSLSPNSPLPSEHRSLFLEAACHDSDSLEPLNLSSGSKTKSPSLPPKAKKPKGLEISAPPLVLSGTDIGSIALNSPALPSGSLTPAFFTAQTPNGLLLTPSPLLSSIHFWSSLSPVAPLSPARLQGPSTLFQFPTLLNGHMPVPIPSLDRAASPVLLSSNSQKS
How it was run: as §1

FEV = target: T5, FEV (Homo sapiens, UniProt Q99581 1-238); settings: protein: recombinant; tags: N-terminal GST; dsDNA, one strand shown
T5 sequence: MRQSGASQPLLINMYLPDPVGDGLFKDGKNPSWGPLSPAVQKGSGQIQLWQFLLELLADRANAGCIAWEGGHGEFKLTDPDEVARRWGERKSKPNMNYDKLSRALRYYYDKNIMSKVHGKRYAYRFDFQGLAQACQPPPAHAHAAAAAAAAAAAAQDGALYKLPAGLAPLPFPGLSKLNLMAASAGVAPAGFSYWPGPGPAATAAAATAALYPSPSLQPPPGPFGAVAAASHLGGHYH
How it was run: as §1

ETV5 = ETV5 (Homo sapiens, UniProt P41161 1-510); settings: protein: recombinant; tags: N-terminal GST; dsDNA, one strand shown
Chain of ETV5 (P41161 whole entry): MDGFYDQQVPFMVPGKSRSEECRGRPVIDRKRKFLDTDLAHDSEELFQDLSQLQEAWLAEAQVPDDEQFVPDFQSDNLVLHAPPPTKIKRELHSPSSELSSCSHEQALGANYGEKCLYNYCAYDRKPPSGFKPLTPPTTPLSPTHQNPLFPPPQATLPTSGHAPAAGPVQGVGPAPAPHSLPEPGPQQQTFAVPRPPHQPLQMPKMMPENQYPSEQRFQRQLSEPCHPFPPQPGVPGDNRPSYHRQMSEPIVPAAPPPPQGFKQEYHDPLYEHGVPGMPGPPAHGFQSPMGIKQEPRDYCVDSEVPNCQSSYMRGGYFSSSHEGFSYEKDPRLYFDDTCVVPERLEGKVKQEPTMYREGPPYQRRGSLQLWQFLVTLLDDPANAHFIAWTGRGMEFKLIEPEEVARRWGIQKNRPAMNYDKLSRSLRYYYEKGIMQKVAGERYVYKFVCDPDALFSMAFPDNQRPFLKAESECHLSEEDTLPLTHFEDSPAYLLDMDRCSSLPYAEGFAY
How it was run: as §1

HSF1 = HSF1 (Homo sapiens, UniProt Q00613 1-529); settings: protein: recombinant; tags: N-terminal GST; chain copies: 3; dsDNA, one strand shown
Chain of HSF1 (Q00613 whole entry): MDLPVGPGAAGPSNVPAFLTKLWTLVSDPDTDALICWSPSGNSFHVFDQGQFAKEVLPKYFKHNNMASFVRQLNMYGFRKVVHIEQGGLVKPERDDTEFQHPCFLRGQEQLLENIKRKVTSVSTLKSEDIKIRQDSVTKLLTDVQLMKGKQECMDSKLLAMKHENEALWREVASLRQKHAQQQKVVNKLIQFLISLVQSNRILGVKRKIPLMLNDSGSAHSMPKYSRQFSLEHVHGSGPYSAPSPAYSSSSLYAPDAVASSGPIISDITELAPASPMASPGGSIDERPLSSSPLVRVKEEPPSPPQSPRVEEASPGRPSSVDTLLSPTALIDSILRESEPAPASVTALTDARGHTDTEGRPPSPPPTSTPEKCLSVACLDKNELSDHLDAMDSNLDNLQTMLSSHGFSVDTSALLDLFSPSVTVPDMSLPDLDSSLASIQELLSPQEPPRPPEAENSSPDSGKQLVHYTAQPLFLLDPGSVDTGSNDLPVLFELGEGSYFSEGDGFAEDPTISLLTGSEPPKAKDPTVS
How it was run: as §1

ELK4 = target: T6, ELK4 (Homo sapiens, UniProt P28324-2 1-405); settings: protein: recombinant; tags: N-terminal GST; dsDNA, one strand shown
T6 sequence: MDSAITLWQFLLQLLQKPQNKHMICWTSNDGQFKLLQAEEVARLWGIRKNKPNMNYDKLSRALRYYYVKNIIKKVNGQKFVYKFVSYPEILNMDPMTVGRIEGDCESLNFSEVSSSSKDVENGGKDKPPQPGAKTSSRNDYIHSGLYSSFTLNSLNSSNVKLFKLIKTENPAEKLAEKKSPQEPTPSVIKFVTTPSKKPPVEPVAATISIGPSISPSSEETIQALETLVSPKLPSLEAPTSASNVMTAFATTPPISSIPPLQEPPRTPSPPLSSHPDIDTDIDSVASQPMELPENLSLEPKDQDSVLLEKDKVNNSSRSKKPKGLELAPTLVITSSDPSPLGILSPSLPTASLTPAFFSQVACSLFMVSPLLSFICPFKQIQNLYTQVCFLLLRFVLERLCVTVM
How it was run: as §1

ETV2 = target: T7, ETV2 (Homo sapiens, UniProt O00321 1-342); settings: protein: recombinant; tags: N-terminal GST; dsDNA, one strand shown
T7 sequence: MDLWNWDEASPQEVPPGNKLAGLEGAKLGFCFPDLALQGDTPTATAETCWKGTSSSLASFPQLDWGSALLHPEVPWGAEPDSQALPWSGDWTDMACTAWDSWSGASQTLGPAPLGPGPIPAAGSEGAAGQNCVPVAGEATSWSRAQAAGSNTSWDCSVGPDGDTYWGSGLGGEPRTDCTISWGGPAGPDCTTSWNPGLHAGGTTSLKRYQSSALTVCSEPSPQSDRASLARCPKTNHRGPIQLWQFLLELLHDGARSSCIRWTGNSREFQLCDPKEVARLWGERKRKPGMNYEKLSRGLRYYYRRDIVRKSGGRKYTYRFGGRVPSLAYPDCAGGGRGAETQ
How it was run: as §1

ELF3 = target: T8, ELF3 (Homo sapiens, UniProt P78545 1-371); settings: protein: recombinant; tags: N-terminal GST; dsDNA, one strand shown
T8 sequence: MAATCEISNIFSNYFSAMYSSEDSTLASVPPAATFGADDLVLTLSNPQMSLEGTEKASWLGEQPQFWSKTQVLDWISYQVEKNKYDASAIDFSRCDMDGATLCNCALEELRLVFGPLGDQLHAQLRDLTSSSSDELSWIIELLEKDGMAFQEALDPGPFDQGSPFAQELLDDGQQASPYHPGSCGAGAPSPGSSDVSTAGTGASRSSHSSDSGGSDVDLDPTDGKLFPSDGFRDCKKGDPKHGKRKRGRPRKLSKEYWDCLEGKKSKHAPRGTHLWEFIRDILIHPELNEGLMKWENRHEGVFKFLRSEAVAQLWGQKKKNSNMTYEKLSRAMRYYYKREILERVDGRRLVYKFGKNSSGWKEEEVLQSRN
How it was run: as §1

CRX = CRX (Homo sapiens, UniProt O43186 1-299); settings: protein: recombinant; tags: N-terminal GST; dsDNA, one strand shown
Chain of CRX (O43186 whole entry): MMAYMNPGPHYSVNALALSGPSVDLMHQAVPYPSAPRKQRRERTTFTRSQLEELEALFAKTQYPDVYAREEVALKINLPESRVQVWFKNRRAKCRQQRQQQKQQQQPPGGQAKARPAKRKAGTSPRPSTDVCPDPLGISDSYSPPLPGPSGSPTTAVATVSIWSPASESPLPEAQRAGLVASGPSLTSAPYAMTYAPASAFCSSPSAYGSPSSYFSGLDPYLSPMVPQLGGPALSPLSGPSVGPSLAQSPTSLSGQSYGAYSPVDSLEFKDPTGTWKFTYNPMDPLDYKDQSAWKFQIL
How it was run: as §1

ETV1 = ETV1 (Homo sapiens, UniProt P50549 1-477); settings: protein: recombinant; tags: N-terminal GST; dsDNA, one strand shown
Chain of ETV1 (P50549 whole entry): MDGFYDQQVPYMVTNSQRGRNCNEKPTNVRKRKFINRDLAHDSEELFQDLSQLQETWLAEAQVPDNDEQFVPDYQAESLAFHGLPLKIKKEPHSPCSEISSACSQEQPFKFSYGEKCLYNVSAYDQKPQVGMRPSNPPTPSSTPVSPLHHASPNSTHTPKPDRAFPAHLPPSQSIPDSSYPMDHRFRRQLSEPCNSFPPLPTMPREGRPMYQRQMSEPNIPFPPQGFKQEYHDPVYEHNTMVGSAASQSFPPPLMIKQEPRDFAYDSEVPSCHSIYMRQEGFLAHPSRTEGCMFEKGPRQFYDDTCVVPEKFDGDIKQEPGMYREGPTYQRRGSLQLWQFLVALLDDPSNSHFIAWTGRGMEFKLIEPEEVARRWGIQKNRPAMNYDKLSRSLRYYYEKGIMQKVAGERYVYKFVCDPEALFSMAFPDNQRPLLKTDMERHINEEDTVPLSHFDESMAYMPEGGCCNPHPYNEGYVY
How it was run: as §1

EHF = target: T9, EHF (Homo sapiens, UniProt Q9NZC4 1-300); settings: protein: recombinant; tags: N-terminal GST; dsDNA, one strand shown
T9 sequence: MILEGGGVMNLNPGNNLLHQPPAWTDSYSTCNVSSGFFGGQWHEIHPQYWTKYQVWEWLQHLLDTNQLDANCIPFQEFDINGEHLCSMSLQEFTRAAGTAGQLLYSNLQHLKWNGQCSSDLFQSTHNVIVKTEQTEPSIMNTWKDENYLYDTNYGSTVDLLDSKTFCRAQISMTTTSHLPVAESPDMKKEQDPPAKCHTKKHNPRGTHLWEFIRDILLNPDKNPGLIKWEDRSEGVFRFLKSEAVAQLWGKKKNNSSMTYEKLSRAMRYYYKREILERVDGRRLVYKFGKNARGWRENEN
How it was run: as §1

ELF4 = ELF4 (Homo sapiens, UniProt Q99607 1-663); settings: protein: recombinant; tags: N-terminal GST; dsDNA, one strand shown
Chain of ELF4 (Q99607 whole entry): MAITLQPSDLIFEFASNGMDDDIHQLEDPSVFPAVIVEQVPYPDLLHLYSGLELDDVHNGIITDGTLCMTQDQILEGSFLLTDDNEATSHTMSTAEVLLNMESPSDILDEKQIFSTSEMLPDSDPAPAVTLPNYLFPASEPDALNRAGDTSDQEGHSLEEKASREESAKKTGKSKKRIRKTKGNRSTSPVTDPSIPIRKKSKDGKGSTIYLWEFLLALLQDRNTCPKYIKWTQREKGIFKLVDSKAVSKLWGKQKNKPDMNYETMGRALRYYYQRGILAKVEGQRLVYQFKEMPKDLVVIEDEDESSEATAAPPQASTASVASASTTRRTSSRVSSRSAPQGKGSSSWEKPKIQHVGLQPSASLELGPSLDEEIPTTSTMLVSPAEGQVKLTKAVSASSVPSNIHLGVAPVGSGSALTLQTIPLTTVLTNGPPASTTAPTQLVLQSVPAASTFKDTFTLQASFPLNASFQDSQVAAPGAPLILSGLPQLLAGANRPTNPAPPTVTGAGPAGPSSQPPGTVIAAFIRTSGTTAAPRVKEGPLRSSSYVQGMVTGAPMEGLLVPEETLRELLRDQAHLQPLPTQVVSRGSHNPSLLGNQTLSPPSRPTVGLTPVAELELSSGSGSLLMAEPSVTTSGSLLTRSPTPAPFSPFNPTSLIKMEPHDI
How it was run: as §1

Sequence | binding signal (FLI1) | binding signal (ELK1) | binding signal (GABPA) | binding signal (ELF1) | binding signal (SPI1) | binding signal (SPIB) | binding signal (ELK3) | binding signal (FEV) | binding signal (ETV5) | binding signal (HSF1) | binding signal (ELK4) | binding signal (ETV2) | binding signal (ELF3) | binding signal (CRX) | binding signal (ETV1) | binding signal (EHF) | binding signal (ELF4)
TAGTGC | 1.05 fold enrichment (6-mer frequency, TF over GST control) | 1.02 fold enrichment (6-mer frequency, TF over GST control) | 1.12 fold enrichment (6-mer frequency, TF over GST control) | 1.1 fold enrichment (6-mer frequency, TF over GST control) | 1.05 fold enrichment (6-mer frequency, TF over GST control) | 1.03 fold enrichment (6-mer frequency, TF over GST control) | 1.07 fold enrichment (6-mer frequency, TF over GST control) | 1.02 fold enrichment (6-mer frequency, TF over GST control) | 1.08 fold enrichment (6-mer frequency, TF over GST control) | 1.02 fold enrichment (6-mer frequency, TF over GST control) | 1.04 fold enrichment (6-mer frequency, TF over GST control) | 1.02 fold enrichment (6-mer frequency, TF over GST control) | 1.03 fold enrichment (6-mer frequency, TF over GST control) | 1.16 fold enrichment (6-mer frequency, TF over GST control) | 1.09 fold enrichment (6-mer frequency, TF over GST control) | – | –
CGATGA | 1.01 fold enrichment (6-mer frequency, TF over GST control) | 1.09 fold enrichment (6-mer frequency, TF over GST control) | 1.05 fold enrichment (6-mer frequency, TF over GST control) | 1.11 fold enrichment (6-mer frequency, TF over GST control) | 1.06 fold enrichment (6-mer frequency, TF over GST control) | 1.01 fold enrichment (6-mer frequency, TF over GST control) | 1.09 fold enrichment (6-mer frequency, TF over GST control) | – | 1.05 fold enrichment (6-mer frequency, TF over GST control) | 1.02 fold enrichment (6-mer frequency, TF over GST control) | 1.01 fold enrichment (6-mer frequency, TF over GST control) | – | – | – | – | 1.08 fold enrichment (6-mer frequency, TF over GST control) | 1.06 fold enrichment (6-mer frequency, TF over GST control)

Reference: paper PMC7862700, “An all-to-all approach to the identification of sequence-specific readers for epigenetic DNA modifications on cytosine”
